PubChem BioAssay (EPA / NIEHS)
Active and inactive are the calls of the source. The calls were made as follows: active = hit-call score of the fitted dose curve at least 0.9, where 1 is the maximum; inactive = score below 0.9.

Key:
Details in all cases: mRNA level, 48 h; actives raise or lower the signal
[1] = read-out: 3-Hydroxy-3-Methylglutaryl-CoA Synthase 2 (HMGCS2), HMGCS2 (gene 3158); assay: LTEA_HepaRG_HMGCS2: Life Technologies and Expression Analysis (LTEA) Assay for 3-Hydroxy-3-Methylglutaryl-CoA Synthase 2 (HMGCS2) using HepaRG (AID 2283504)
In short: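 Differentiated human HepaRG cells were exposed in duplicate for 48 h in serum-free induction medium to eight concentrations (top 100 uM, half-log steps, 0.5% DMSO). HMGCS2 mRNA was quantified by TaqMan qRT-PCR, normalised to ACTB, GAPDH and POLR2A, then fitted bidirectionally against DMSO.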

HGF (gene 3082) = assay: LTEA_HepaRG_HGF: Life Technologies and Expression Analysis (LTEA) Assay for Hepatocyte Growth Facto (HGF) using HepaRG (AID 2283505)
In short: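 Differentiated human HepaRG cells in serum-free induction medium were exposed in duplicate for 48 h to eight concentrations (top 100 uM, half-log steps, 0.5% DMSO). HGF mRNA was quantified by qRT-PCR, normalized to ACTB, GAPDH and POLR2A.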

[2] = read-out: Insulin Like Growth Factor 1 (IGF1), IGF1 (gene 3479); assay: LTEA_HepaRG_IGF1: Life Technologies and Expression Analysis (LTEA) Assay for Insulin Like Growth Factor 1 (IGF1) using HepaRG (AID 2283506)
In short: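 qRT-PCR readout of IGF1 mRNA, normalized to three housekeeping genes, after 48 h chemical exposure of HepaRG cells. Concentrations: 8-point half-log series, top 100 uM, 0.5% DMSO vehicle. Gain or loss fitted against DMSO baseline.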

[3] = read-out: Intercellular Adhesion Molecule 1 (ICAM1), ICAM1 (gene 3383); assay: LTEA_HepaRG_ICAM1: Life Technologies and Expression Analysis (LTEA) Assay for Intercellular Adhesion Molecule 1 (ICAM1) using HepaRG (AID 2283507)
In short: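 Differentiated HepaRG cells in serum-free induction medium were exposed in duplicate for 48 h to eight half-log concentrations up to 100 uM in 0.5% DMSO. Transcript levels were measured by qRT-PCR normalized to ACTB, GAPDH and POLR2A; bidirectional fits relative to DMSO.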

[4] = read-out: Insulin-like growth factor-binding protein 1 (IGFBP1), IGFBP1 (gene 3484); assay: LTEA_HepaRG_IGFBP1: Life Technologies and Expression Analysis (LTEA) Assay for Insulin-like growth factor-binding protein 1 (IGFBP1) using HepaRG (AID 2283508)
In short: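 Differentiated human HepaRG cells in serum-free induction medium were exposed in duplicate for 48 h to eight concentrations, top 100 uM with half-log dilutions, in 0.5% DMSO. Transcript levels came from qRT-PCR normalised to ACTB, GAPDH and POLR2A, fitted bidirectionally against DMSO.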

[5] = read-out: Interleukin 6 (IL6), IL6 (gene 3569); assay: LTEA_HepaRG_IL6: Life Technologies and Expression Analysis (LTEA) Assay for Interleukin 6 (IL6) using HepaRG (AID 2283509)
In short: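 Transcript levels, normalized to three housekeeping genes, were quantified by qRT-PCR after 48 h chemical treatment of HepaRG cells. Eight-point half-log series from 100 uM in 0.5% DMSO, duplicates. Fitted both directions against DMSO baseline.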

[6] = read-out: Interleukin 6 Receptor (IL6R), IL6R (gene 3570); assay: LTEA_HepaRG_IL6R: Life Technologies and Expression Analysis (LTEA) Assay for Interleukin 6 Receptor (IL6R) using HepaRG (AID 2283510)
In short: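 HepaRG, 48 h exposure, 8-pt half-log series, top 100 uM, 0.5% DMSO vehicle, duplicates. Read-out: TaqMan qRT-PCR of IL6R transcript, housekeeping-gene normalized. Gain or loss fitted relative to DMSO baseline.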

[7] = read-out: Potassium channel subfamily K member 1 (KCNK1), KCNK1 (gene 3775); assay: LTEA_HepaRG_KCNK1: Life Technologies and Expression Analysis (LTEA) Assay for Potassium channel subfamily K member 1 (KCNK1) using HepaRG (AID 2283511)
In short: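 KCNK1 transcript measured by TaqMan qRT-PCR against three housekeeping genes, after HepaRG cells were treated 48 h with eight half-log concentrations (top 100 uM, 0.5% DMSO). Curves fitted bidirectionally relative to vehicle.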

[8] = read-out: Keratin 19 (KRT19), KRT19 (gene 3880); assay: LTEA_HepaRG_KRT19: Life Technologies and Expression Analysis (LTEA) Assay for Keratin 19 (KRT19) using HepaRG (AID 2283512)
In short: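 Differentiated human HepaRG cells, plated 48 h, were exposed in duplicate for 48 h in serum-free induction medium to eight half-log concentrations up to 100 uM in 0.5% DMSO. KRT19 mRNA was quantified by qRT-PCR, normalized to ACTB, GAPDH and POLR2A, and fitted bidirectionally versus DMSO.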

[9] = read-out: JUN Transcription Factor, JUN (gene 3725); assay: LTEA_HepaRG_JUN: Life Technologies and Expression Analysis (LTEA) Assay for JUN Transcription Factor using HepaRG (AID 2283513)
In short: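 HepaRG, 48 h exposure, 8-pt half-log series top 100 uM, 0.5% DMSO, duplicate. JUN mRNA by qRT-PCR (Fluidigm), housekeeping-normalized (ACTB/GAPDH/POLR2A); bidirectional curve fit vs DMSO baseline.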

[10] = read-out: Lipase C (LIPC), LIPC (gene 3990); assay: LTEA_HepaRG_LIPC: Life Technologies and Expression Analysis (LTEA) Assay for Lipase C (LIPC) using HepaRG (AID 2283514)
In short: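 LIPC expression was quantified by qRT-PCR against three housekeeping genes (ACTB, GAPDH, POLR2A). Differentiated human HepaRG cells received eight half-log doses (top 100 uM, 0.5% DMSO) in duplicate for 48 h; fitting bidirectional relative to DMSO.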

[11] = read-out: Lipoprotein lipase (LPL), LPL (gene 4023); assay: LTEA_HepaRG_LPL: Life Technologies and Expression Analysis (LTEA) Assay for Lipoprotein lipase (LPL) using HepaRG (AID 2283515)
In short: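 LPL transcript levels quantified by TaqMan qRT-PCR against three housekeeping genes after 48 h chemical treatment of HepaRG cells. Eight-point half-log series from 100 uM in 0.5% DMSO, tested in duplicate; bidirectional fitting versus vehicle.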

[12] = read-out: MicroRNA 122 (MIR122), gene 406906; assay: LTEA_HepaRG_MIR122: Life Technologies and Expression Analysis (LTEA) Assay for MicroRNA 122 (MIR122) using HepaRG (AID 2283516); also: the transcript read is the microRNA miR-122
In short: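 qRT-PCR read-out (TaqMan, Fluidigm array), normalized to three housekeeping genes; HepaRG cells dosed 48 h at 8 concentrations up to 100 uM in 0.5% DMSO, duplicate; gain or loss fitted against DMSO baseline.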

[13] = read-out: matrix metalloproteinase-10 (MMP10), MMP10 (gene 4319); assay: LTEA_HepaRG_MMP10: Life Technologies and Expression Analysis (LTEA) Assay for matrix metalloproteinase-10 (MMP10) using HepaRG (AID 2283517)
In short: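 Expression measured by TaqMan qRT-PCR with ACTB/GAPDH/POLR2A normalisation after 48 h chemical exposure of HepaRG cells. Eight half-log concentrations, top 100 uM, 0.5% DMSO vehicle, duplicates; gain or loss fitted against vehicle.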

MYC, MYC (gene 4609) = assay: LTEA_HepaRG_MYC: Life Technologies and Expression Analysis (LTEA) Assay for MYC using HepaRG (AID 2283518)
In short: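 Differentiated human HepaRG cells, plated 48 h then switched to serum-free induction medium, were exposed in duplicate for 48 h to 8-point half-log series up to 100 uM in 0.5% DMSO. MYC mRNA measured by qRT-PCR, normalized to ACTB/GAPDH/POLR2A.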

[14] = read-out: matrix metalloproteinase-3 (MMP3), MMP3 (gene 4314); assay: LTEA_HepaRG_MMP3: Life Technologies and Expression Analysis (LTEA) Assay for matrix metalloproteinase-3 (MMP3) using HepaRG (AID 2283519)
In short: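 Fluidigm-based TaqMan qRT-PCR, normalized to ACTB, GAPDH and POLR2A and fitted bidirectionally versus 0.5% DMSO, measured transcript levels. Treatment: duplicate 48 h exposures of HepaRG cells, ~100,000/well, to eight half-log concentrations topping at 100 uM.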

[15] = read-out: Paternally Expressed 10 (PEG10), PEG10 (gene 23089); assay: LTEA_HepaRG_PEG10: Life Technologies and Expression Analysis (LTEA) Assay for Paternally Expressed 10 (PEG10) using HepaRG (AID 2283520);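 as to AC50: PEG10 transcript by qRT-PCR normalised to ACTB GAPDH and POLR2A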
In short: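 qRT-PCR read-out: PEG10 mRNA normalised to three housekeeping genes, fitted bidirectionally against 0.5% DMSO vehicle. HepaRG cells received test chemicals for 48 h in serum-free induction medium, 8 points, top 100 uM, half-log steps.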

[16] = read-out: Protein phosphatase 2A (PPP2R4), PTPA (gene 5524); assay: LTEA_HepaRG_PPP2R4: Life Technologies and Expression Analysis (LTEA) Assay for Protein phosphatase 2A (PPP2R4) using HepaRG (AID 2283522)
In short: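 HepaRG, 48 h exposure, 8-pt half-log series from 100 uM, 0.5% DMSO vehicle, duplicates. Readout: PPP2R4 mRNA, Fluidigm qRT-PCR, housekeeping-normalized. Bidirectional curve fit vs DMSO baseline.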

[17] = read-out: Phosphatase and tensin (PTEN), PTEN (gene 5728); assay: LTEA_HepaRG_PTEN: Life Technologies and Expression Analysis (LTEA) Assay for Phosphatase and tensin (PTEN) using HepaRG (AID 2283523)
In short: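 Read-out: TaqMan qRT-PCR of PTEN transcript, normalized to three housekeeping genes, fitted in both directions against 0.5% DMSO. Differentiated human HepaRG cultures received chemicals for 48 h, eight-point half-log series topping at 100 uM.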

[18] = read-out: Nuclear factor NF-kappa-B p105 subunit (Homo sapiens) (UniProt P19838); assay: LTEA_HepaRG_NFKB1: Life Technologies and Expression Analysis (LTEA) Assay for Nuclear Factor Kappa B Subunit 1 (NFKB1) using HepaRG (AID 2283521);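 also: TaqMan qRT-PCR transcript normalised to ACTB GAPDH and POLR2A housekeeping genes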
In short: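 Human HepaRG cells receive eight half-log concentrations, highest 100 uM, for 48 h. NFKB1 expression is then quantified by qRT-PCR and analysed for up- or down-regulation relative to 0.5% DMSO vehicle.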

Measured: AC50

Chain of Nuclear factor NF-kappa-B p105 subunit (Homo sapiens) (P19838 whole entry, looked up): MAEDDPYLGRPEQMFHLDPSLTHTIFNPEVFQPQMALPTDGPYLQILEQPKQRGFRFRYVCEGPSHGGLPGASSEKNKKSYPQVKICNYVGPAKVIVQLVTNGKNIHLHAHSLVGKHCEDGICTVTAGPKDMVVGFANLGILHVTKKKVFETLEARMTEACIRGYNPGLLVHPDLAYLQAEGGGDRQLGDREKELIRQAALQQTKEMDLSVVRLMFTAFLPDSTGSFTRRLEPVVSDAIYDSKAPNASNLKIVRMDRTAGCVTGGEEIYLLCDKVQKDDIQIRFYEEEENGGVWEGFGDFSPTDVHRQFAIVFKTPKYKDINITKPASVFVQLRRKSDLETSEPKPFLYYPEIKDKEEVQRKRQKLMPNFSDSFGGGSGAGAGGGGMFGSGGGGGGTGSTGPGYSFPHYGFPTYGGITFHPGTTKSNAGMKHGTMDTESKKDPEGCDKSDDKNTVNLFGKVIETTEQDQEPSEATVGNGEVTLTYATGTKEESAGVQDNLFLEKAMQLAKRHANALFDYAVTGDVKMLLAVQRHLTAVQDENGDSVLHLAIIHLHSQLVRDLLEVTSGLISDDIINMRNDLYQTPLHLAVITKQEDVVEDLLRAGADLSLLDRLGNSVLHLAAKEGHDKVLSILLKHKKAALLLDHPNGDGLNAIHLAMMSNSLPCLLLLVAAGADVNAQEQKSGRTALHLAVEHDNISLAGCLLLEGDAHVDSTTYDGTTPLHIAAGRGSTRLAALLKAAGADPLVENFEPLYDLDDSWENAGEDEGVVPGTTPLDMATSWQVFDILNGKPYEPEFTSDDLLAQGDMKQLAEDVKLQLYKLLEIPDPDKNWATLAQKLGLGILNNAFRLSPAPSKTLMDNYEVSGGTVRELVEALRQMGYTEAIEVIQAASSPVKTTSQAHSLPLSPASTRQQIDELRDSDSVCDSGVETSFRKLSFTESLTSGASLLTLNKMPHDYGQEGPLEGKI

OC[C@H]1O[C@@H]2O[C@H]3[C@H](O)[C@@H](O)[C@@H](O[C@H]4[C@H](O)[C@@H](O)[C@@H](O[C@H]5[C@H](O)[C@@H](O)[C@@H](O[C@H]6[C@H](O)[C@@H](O)[C@@H](O[C@H]7[C@H](O)[C@@H](O)[C@@H](O[C@H]1[C@H](O)[C@H]2O)O[C@@H]7CO)O[C@@H]6CO)O[C@@H]5CO)O[C@@H]4CO)O[C@@H]3CO
not listed: [18]
inactive: all other assays above

CC(C)C(=O)Nc1ccc([N+](=O)[O-])c(C(F)(F)F)c1
active: [1] 72.8 µM | HGF (gene 3082) 66.9 µM | [2] 37.8 µM | [3] 87.3 µM | [4] 66.7 µM | [5] 85 µM | [8] 23.5 µM | [10] 55.5 µM | [11] 85.7 µM | [12] 60.8 µM | [13] 50 µM | MYC, MYC (gene 4609) 50 µM | [14] 79.6 µM | [15] 13.5 µM
inactive: [6] | [7] | [9] | [16] | [17]

C[C@@H](Oc1ccc(CNC(=O)c2cccnc2Oc2ccc3c(c2)OCO3)c(F)c1)C(=O)O
active: [1] 25.8 µM
not listed: [14]
inactive: all other assays above

CC1(C)C(=O)N(Cl)C(=O)N1Cl
not listed: [18]
inactive: all other assays above
